# Experimental data reported in PubChem BioAssay AID1671190 (National Center for Advancing Translational Sciences (NCATS), 2021).
# Where “and” joins values, the source holds several entries; their conditions need not be identical. Identical values can stand only once. In all, about 580,000 compounds went through this assay and about 6,100 (1.1%) were called active. Inconclusive results (about 15%) are left out. Many of the other results were omitted from the sample, so actives are more common in it than they were. A number with no mark means an inactive call. Calls come from the whole dose curve; as a rule, active = well fitted inhibition curve with a large enough effect; inconclusive = small, poorly fitted or top-dose-only effect, or another doubt; inactive = no such curve, though single readings can be large or run the other way.
# Target: Polyunsaturated fatty acid lipoxygenase ALOX12 (Homo sapiens) (UniProt P18054)
# Sequence (P18054 whole entry, looked up): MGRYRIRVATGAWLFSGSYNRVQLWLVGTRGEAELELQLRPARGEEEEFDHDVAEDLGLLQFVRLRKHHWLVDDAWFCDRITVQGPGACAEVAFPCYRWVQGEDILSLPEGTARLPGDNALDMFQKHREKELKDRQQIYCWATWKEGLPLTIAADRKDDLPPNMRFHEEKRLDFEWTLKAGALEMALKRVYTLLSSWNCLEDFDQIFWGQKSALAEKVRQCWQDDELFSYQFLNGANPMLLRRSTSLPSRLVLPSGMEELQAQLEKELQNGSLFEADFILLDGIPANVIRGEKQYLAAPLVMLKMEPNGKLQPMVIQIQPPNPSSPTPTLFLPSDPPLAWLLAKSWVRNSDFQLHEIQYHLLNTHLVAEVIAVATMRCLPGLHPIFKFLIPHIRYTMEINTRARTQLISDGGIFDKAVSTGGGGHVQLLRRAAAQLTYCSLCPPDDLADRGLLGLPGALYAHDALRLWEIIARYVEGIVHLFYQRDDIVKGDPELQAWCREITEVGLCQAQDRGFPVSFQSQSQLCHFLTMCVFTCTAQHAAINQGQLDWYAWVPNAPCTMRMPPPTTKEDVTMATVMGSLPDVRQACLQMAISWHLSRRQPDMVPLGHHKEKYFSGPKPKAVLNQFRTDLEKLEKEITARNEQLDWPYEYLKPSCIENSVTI
# Assay: Primary qHTS assay for inhibitors of human arachidonate 12S-lipoxygenase (ALOX12): Round 2
# Details: purified 12hLO, xylenol orange hydroperoxide absorbance; series mostly up to 108 µM; activity change, negative = inhibition: at the top concentration
# Outline: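 Purified human 12hLO at 150 nM in 25 mM Hepes, 0.01% Triton X-100, pH 7.0, preincubated 15 min at room temperature with compound. Reaction started with 40 uM arachidonic acid, 30 min at room temperature. Hydroperoxide measured by Fe-xylenol orange, 573/405 nm absorbance ratio.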
# % is set by controls: 0 for no effect and ±100 for the full control effect; potency is the fitted concentration of half-maximal effect.
SMILES,"activity change, negative = inhibition",Potency
CCCCNC(=S)N/N=C1\CCCCc2ccccc21,–,31.6 µM (active)
CCCCCC1CCC(C(=O)Oc2ccc(C#N)cc2)CC1 (stereo not given),1.66%,–
Cc1cc2oc(=O)cc(COC(=O)c3cc(S(=O)(=O)N(C)C)ccc3NCCO)c2cc1C,-22%,–
CCCCn1nc(C(=O)Nc2cc(Cl)ccc2C)c2ccccc2c1=O,3.35%,–
Cc1cccc(CN2CCC3(Cc4ccccc4CNC3=O)C2)c1 (stereo not given),3.12% [at 6.33 µM],–
COc1ccc(Nc2ccccc2)cc1,–,35.5 µM (active)
N#Cc1cccc(NC(=O)O[C@@H]2CO[C@H]3[C@@H]2OC[C@@H]3Nc2nccc(-c3ccccc3)n2)c1,8.46%,–
Cn1cc(-c2cnc3n[nH]c(-c4ccccc4)c3n2)cn1,24.5% [at 176 µM],–
Cc1cc2ccccc2n1CC(=O)NCc1ccc(C(N)=O)cc1,19.6%,–
N#Cc1ccc(-c2cccs2)nc1SCc1ccc(Br)cc1,-27.6%,–
Cc1nnc(SCC(=O)NNC(=O)c2ccc(Cl)cc2)n1CC1CCCO1 (stereo not given),0.528%,–
CN(c1ccccc1)c1cc(=O)c2ccnc(NC3CCOCC3)c2o1,9.42% [at 176 µM],–
CCc1ccc(Nc2ncc3c(n2)CC(c2ccco2)CC3=O)cc1 (stereo not given),-1.98%,–
CCOc1ccc(NC(=O)c2ccc(Cl)cc2)c2cccnc12,-4.2%,–
O=C(COC(=O)CNC(=O)c1cccc(Cl)c1)Nc1ncc(C(F)(F)F)cc1Cl,-24.8%,–
CC1CCCN(CC(=O)Nc2oc3ccccc3c(=O)c2-c2ccccc2)C1 (stereo not given),53.9%,–
Cc1[nH]n(C(N)=S)c(=O)c1N=Nc1ccc(Cl)cc1Cl,-80.5%,–
COc1ccc2c(C)c(CC(=O)Nc3nnc(C)s3)c(=O)oc2c1OC,-5.78%,–
Cc1cc(Cl)ccc1NC(=S)NCCCN1CCCC1=O,-17.6%,–
O=C(COC(=O)c1cnccn1)Nc1ccc(Cl)cc1C(F)(F)F,–,10 µM (active)
Cc1oc(-c2nc(C#N)c(N3CCCCCC3)o2)cc1S(=O)(=O)N1CCCCC1,-3.56%,–
Cc1cccc(NC(NC(=O)C(C)C)(C(F)(F)F)C(F)(F)F)c1,-27.2%,–

SMILES,"activity change, negative = inhibition",Potency
CCn1nc(C)cc1-c1nn2c(-c3cccc(Cl)c3Cl)nnc2s1,62.2%,–
Cc1ccc(NC(NC(=O)c2cccc(C)c2)C(Cl)(Cl)Cl)cc1 (stereo not given),9.95%,–
COCC(=O)N1CCC(c2nc(C3CCOCC3)n[nH]2)CC1,31.6%,–
CCC1c2nccn2CCCN1C(=O)c1ccc(Cn2cncn2)o1 (stereo not given),49%,–
CCn1c(SCC(=O)NC2CC2)nnc1-c1ccncc1,0%,–
Cc1ccc(CN2CCN(c3nc4ccccc4o3)CC2CCO)cc1 (stereo not given),15.7%,–
CN(Cc1ccccc1)C(=O)C[C@@H]1CCNC[C@@H]1Cc1cc(-c2ccc(C(C)(C)C)cc2)on1,–,25.1 µM (active)
Cc1cccc(-c2nc(SCc3ccc(Br)cc3)n3[nH]c(=O)cc3n2)c1,-26.7%,–
Cc1cccc2c1NC(=O)C21CC(=O)Nc2c1cnn2C(C)(C)C (stereo not given),-1.1%,–
O=C(c1cc(-c2cccs2)on1)N1CCCC1c1ccccc1F (stereo not given),-2.89%,–
O=C(O)c1cccc(-c2ccccn2)c1,6.18% [at 12.5 µM] and -0.515% [at 12.5 µM],–
Cc1ccc2nc(-c3ccco3)c(Cc3cccc(Cl)c3)n2c1,–,25.1 µM (active)
COc1ccc2nc(SC3CC(=O)N(c4ccc(F)cc4)C3=O)nc(C)c2c1 (stereo not given),0.607%,–
CS(=O)(=O)c1ccc(-c2csc(NC3CCCCC3)n2)cc1,-2.88%,–
Cc1ccc(C(=O)N2CCC(c3nn(-c4ccccc4)c(=O)[nH]3)CC2)cc1,4.19%,–
COc1ccc(-c2cn(-c3ccc(OC)cc3)c(=S)[nH]2)cc1,–,25.1 µM (active)
CCOC(=O)c1c(S(=O)(=O)N2CCCC2)nn(C)c1C,–,14.1 µM (active)
CC(Sc1ccc2c(c1)OCCCO2)C(=O)O (stereo not given),-2.01%,–
CC(C)OCC(O)Cn1c(NCc2ccccc2)nc2c1c(=O)[nH]c(=O)n2C (stereo not given),-13.5%,–
COc1ccc(C(=O)NCc2ccc(C)cc2)cc1S(=O)(=O)N1CCCC1,30.3%,–
O=C(NCC1(COc2ccc(C(F)(F)F)cn2)C[C@@H](O)[C@@H](O)C1)c1ccc(F)cc1 (stereo not given in full),131%,–
CC(C)c1noc(C(C)Sc2nc(C3CC3)nc3ccccc23)n1 (stereo not given),7.22%,–

SMILES,"activity change, negative = inhibition",Potency
Cc1cccc(-n2c(C)cc(/C=N/NC(N)=S)c2C)c1,–,44.7 µM (active)
CNc1c(NC(=O)Nc2ccc(F)cc2F)c(=O)oc2ccccc12,-1.6%,–
COc1cccc(C(=O)N2CCc3nc(C4CC4)nc(-c4ccc(Cl)cc4)c3C2)c1,–,10 µM (active)
COc1ccc(CCC(=O)N2CCCCCCNC(=O)[C@@H]3CCCC[C@@H]32)cc1,14.2%,–
O=C(c1cccc(Cl)c1)N1CCc2nc(C3CC3)nc(-c3ccc(Cl)cc3)c2C1,-20.8%,–
CCCOc1cccc(-c2cc(C(=O)OC)c3ccccc3n2)c1,4.79%,–
CCOC(=O)C1=C(c2ccccc2)N=C2SCC(=O)N2C1c1ccc(O)c(OC)c1 (stereo not given),16%,–
S=C(NCCCc1cnc[nH]1)NCCCN(Cc1ccc(Cl)c(Cl)c1)c1ccc(Br)cn1,–,22.4 µM (active)
CCN1CCN(c2cc3nc(C)n(Cc4ccccc4)c(=O)c3cc2NC(=O)c2ccccc2F)CC1,-8.8%,–
CCOC(=O)c1ccc(Nc2c(C(=O)OCC)cnc3ccc(OCC)cc23)cc1,-26.7%,–
Cc1ccc(NC(=O)c2n[nH]c(=O)c3ccccc23)c(C)c1,-13.1%,–
Cc1nc2cnc(N3CCNCC3)nc2n(CCc2ccccc2)c1=O,0%,–
Cc1cc(Br)ccc1NC(=O)C1CCCCC1,0.587%,–
COc1ccc(NC(=O)[C@@H]2C[C@@H](c3cccc(C(F)(F)F)c3)N(Cc3cnn(C)c3)C2)cn1,0.79%,–
CCN1C(=O)[C@@H]2[C@@H](c3ccc(-c4ccc(OC)cc4)c(OC)c3)N3CCC[C@@]3(C(=O)OC)[C@@H]2C1=O,-21.7%,–
CC(C)(C)C(=O)N1CCC(c2nn(-c3ccc(F)cc3)c(=O)[nH]2)CC1,3.33% [at 176 µM],–
O=S1(=O)CC(N2CCN(CCO)CC2)CN1Cc1cn(Cc2cccc(Cl)c2)nn1 (stereo not given),–,7.08 µM (active)
Cn1nc(C2CCN(C(=O)c3cccc(Cl)c3)CC2)[nH]c1=O,47.3% [at 176 µM],–
CCC(=O)Nc1ccccc1-c1nc2ccccc2n(CC(=O)Nc2ccc(NC(C)=O)cc2)c1=O,-26.1%,–
Cc1cnc(CNc2nc(-c3cccnc3)nc3ccccc23)cn1,-15.3%,–
O=C(c1ccc(C(F)(F)F)cc1)N1CCC([C@@H]2CNC[C@H]2CO)CC1,–,44.7 µM (active)
